# From PubChem BioAssay (NCATS)
# Records with an inconclusive call do not appear. Values without a mark were called inactive. The source made the active and inactive calls. The call rests on the fitted dose curve; in most records, active means well fitted inhibition curve with a large enough effect; inconclusive means small, poorly fitted or top-dose-only effect; inactive means flat fitted curve, though single readings scatter.
# Experiments:
# CRL-7250 = normal cell line; assay: Cytotoxic Profiling of Annotated Libraries Using Quantitative High-Throughput Screening (AID 1296008); settings: Five cell lines viability, CellTiter-Glo ATP luminescence, 48-72 h; max response: hits give low values; further: nearly all actives have a fitted effect of over 60% in size
# Procedure, shortened: (§1)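 Cells exposed to compounds for 48 or 72 hr at 37 degrees Celsius. Viability read as ATP-coupled luminescence with CellTiter-Glo after 10 min at room temperature.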
# HEK293 = assay: as above; settings: Five cell lines viability, CellTiter-Glo ATP luminescence, 48-72 h; max response: hits give low values
# Procedure, shortened: as §1
# On the % scale 0 is the no-effect control and ±100 the full control effect; potency means the concentration at half of the fitted maximal effect.
smiles,measurement,setting,value
CC(C)(O)c1ccc2c(c1)C(O)C[C@H]1[C@](C)(C(=O)O)CCC[C@]21C (stereo partly specified),max response,CRL-7250,1.1%
same,max response,HEK293,0.619%
O=S(=O)(NC1CCC(c2cc(F)ccc2F)(S(=O)(=O)c2ccc(Cl)cc2)CC1)C(F)(F)F (stereo unspecified),outcome,CRL-7250,inactive
same,max response,HEK293,-4.12%
C[C@@H]1O[C@@H](O[C@H]2[C@H](O[C@H]3CC[C@@]4(C)C(CC[C@]5(C)C4CC=C4[C@@H]6CC(C)(C)CC[C@]6(C(=O)O[C@@H]6OC[C@H](O)[C@H](O)[C@H]6O[C@@H]6O[C@@H](C)[C@H](O[C@@H]7O[C@H](CO)[C@@H](O)[C@H](O)[C@H]7O)[C@H](O)[C@H]6O)[C@H](O)C[C@]45C)C3(C)C)O[C@H](CO)[C@@H](O[C@@H]3OC[C@@H](O)[C@H](O)[C@H]3O)[C@@H]2O)[C@H](O)[C@H](O)[C@H]1O (stereo partly specified),outcome,CRL-7250,inactive
same,max response,HEK293,4.66%
COc1ccc(CC2NCCc3c2[nH]c2ccc(C)cc32)cc1OC (stereo unspecified),max response,CRL-7250,-17.7%
same,Potency,HEK293,10.3 µM (active)
Cc1nc(NC(=O)N2CCCC2C(N)=O)sc1-c1csc(C(C)(C)C)n1 (stereo unspecified),max response,CRL-7250,-8.95%
same,max response,HEK293,-25.9%
O=S(=O)(c1ccccc1)c1cnc2c(N3CCNCC3)cccc2c1,max response,CRL-7250,1.33%
same,max response,HEK293,-8.82%
COc1cc2ncnc(Nc3cccc(Cl)c3F)c2cc1OC(=O)N1CCN(C)C[C@H]1C,max response,CRL-7250,-58.2%
same,max response,HEK293,-115%
C[C@@H](O)[C@H](NC(=O)c1ccc(C#Cc2ccc(CN3CCOCC3)cc2)cc1)C(=O)NO,max response,CRL-7250,-14.3%
same,max response,HEK293,-16.7%
CC1CCC2C(C(=O)O)=COC(O[C@@H]3O[C@H](CO)[C@@H](O)[C@H](O)[C@H]3O)C12 (stereo partly specified),max response,CRL-7250,-11.5%
same,max response,HEK293,-3.47%
C[C@@H]1O[C@@H](OC[C@H]2O[C@@H](Oc3cc(O)cc4c3C(=O)C(O)(Cc3ccc(O)cc3)O4)[C@H](O)[C@@H](O)[C@@H]2O)[C@H](O)[C@H](O)[C@H]1O (stereo partly specified),max response,CRL-7250,3.09%
same,max response,HEK293,1.44%
CCNC(=O)Nc1ncc(-c2cc(-c3c(C)cc(OC)cc3C)nc(-c3cnccn3)n2)s1,max response,CRL-7250,-11.4%
same,outcome,HEK293,inactive
O=C(O)c1c(O)c(-c2ccccc2)nc2ccccc12,outcome,CRL-7250,inactive
same,max response,HEK293,-11.2%
CCCC1(c2ccccc2)NC(=O)N(CC(=O)N(C)Cc2c(F)cccc2Cl)C1=O (stereo unspecified),max response,CRL-7250,-1.75%
same,max response,HEK293,-6.56%
CC(C)C(CO)Nc1nc(Nc2ccc(C(=O)O)c(Cl)c2)c2ncn(C(C)C)c2n1 (stereo unspecified),outcome,CRL-7250,inactive
same,max response,HEK293,-4.16%
C[C@@H]1O[C@@H](O[C@H]2[C@H](O)[C@@H](C(=O)O)O[C@@H](O[C@H]3CC[C@@]4(C)C(CC[C@]5(C)C4CC=C4C6CC(C)(C)CC[C@]6(C(=O)O)CC[C@]45C)C3(C)C)[C@@H]2O[C@@H]2OC[C@@H](O)[C@H](O)[C@H]2O)[C@H](O)[C@H](O)[C@H]1O (stereo partly specified),max response,CRL-7250,3.95%
same,max response,HEK293,-0.663%
Nc1ccc(-c2cccc3c(=O)cc(N4CCOCC4)oc23)cc1,Potency,CRL-7250,5.8 µM (active)
same,Potency,HEK293,7.31 µM (active)
CCN1CCN(Cc2ccc(NC(=O)Nc3ccc(Oc4cc(NC)ncn4)cc3)cc2C(F)(F)F)CC1,Potency,CRL-7250,25.9 µM (active)
same,max response,HEK293,-109%
OC[C@H]1O[C@@H](OCCc2ccc(O)cc2)[C@H](O[C@@H]2OC[C@](O)(CO)[C@H]2O)[C@@H](O)[C@@H]1O,max response,CRL-7250,-6.14%
same,max response,HEK293,0.652%
C[C@@H]1C(=O)O[C@H]2C[C@]34[C@H]5C[C@@H](C(C)(C)C)[C@]36[C@@H](OC(=O)[C@H]6O)O[C@]4(C(=O)O5)[C@]21O,max response,CRL-7250,-0.0261%
same,max response,HEK293,-44.8%
Cn1cc(-c2ccc3nnc(Sc4ccc5nn(C)cc5c4)n3n2)cn1,max response,CRL-7250,-2.56%
same,outcome,HEK293,inactive
C[C@@H]1CC[C@]2(C(=O)O)CC[C@]3(C)C(=CCC4[C@@]5(C)CC[C@H](O)C(C)(C)C5C(O)C[C@]43C)[C@@H]2[C@]1(C)O (stereo partly specified),max response,CRL-7250,-5.69%
same,max response,HEK293,4.01%
COc1cc2nc(N3CCCC3)nc(NCCCCCN3CCCC3)c2cc1OC,Potency,CRL-7250,20.6 µM (active)
same,Potency,HEK293,4.61 µM (active)
C=C(CO)C12OC1C1(C)C(=CC2=O)C(O)C(O)CC1C (stereo unspecified),max response,CRL-7250,-0.172%
same,max response,HEK293,-0.602%
N#CC(c1ccnc(OCc2ccc(CN3CCOCC3)cc2)n1)c1nc2ccccc2s1 (stereo unspecified),outcome,CRL-7250,inactive
same,Potency,HEK293,5.17 µM (active)
O=C1Nc2ccccc2C(O)(c2ccccc2)C1O (stereo unspecified),max response,CRL-7250,0.0908%
same,max response,HEK293,-7.58%
CCN1CCN(Cc2ccc(NC(=O)c3ccc(C)c(NC(=O)c4cncc(-c5cccs5)c4)c3)cc2C(F)(F)F)CC1,Potency,CRL-7250,0.461 µM (active)
same,Potency,HEK293,1.3 µM (active)
CC(C)CCC[C@@H](C)[C@H]1CC[C@H]2[C@@H]3CC(=O)[C@H]4C[C@@H](O)CC[C@]4(C)[C@H]3CC[C@]12C,max response,CRL-7250,-2.74%
same,max response,HEK293,-0.18%
CCOC(=O)Nc1cc(-c2ccc(C)c(NS(C)(=O)=O)c2)nn2c(C)nnc12,Potency,CRL-7250,7.31 µM (active)
same,Potency,HEK293,4.11 µM (active)
